D3 ag: activates the human D3 dopamine receptor; D3R DiscoveRx beta-arrestin cells, luminescence, 90 min; P35462; max activation, %; 0.58% of 410,000 active; in the data active = max activation above about 30%; also: 0% is about no effect
Target sequence (P35462 whole entry, looked up): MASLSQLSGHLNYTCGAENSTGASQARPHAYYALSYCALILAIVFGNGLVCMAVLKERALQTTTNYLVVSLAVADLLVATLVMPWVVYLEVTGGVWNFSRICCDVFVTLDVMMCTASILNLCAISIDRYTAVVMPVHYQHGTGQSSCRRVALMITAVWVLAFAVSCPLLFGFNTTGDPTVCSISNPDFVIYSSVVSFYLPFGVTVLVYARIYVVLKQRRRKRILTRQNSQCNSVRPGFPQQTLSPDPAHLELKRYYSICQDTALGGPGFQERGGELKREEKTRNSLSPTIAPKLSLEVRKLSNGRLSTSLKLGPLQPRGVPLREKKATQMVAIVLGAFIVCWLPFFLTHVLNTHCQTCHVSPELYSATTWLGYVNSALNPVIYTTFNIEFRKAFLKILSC
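Agonist-mode cell screen: cells plated at 1500/well and incubated overnight at 37 °C, then exposed to library compounds for 90 min at 37 °C. Detection reagent was added for 30–60 min at room temperature, and luminescence was read.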
DRD3 antagonist: blocks the human D3 dopamine receptor; P35462; D3R cells, DiscoveRx beta-arrestin luminescence, antagonist mode; active compounds read low; max response, negative = inhibition, %; 2.5% of 360,000 active; in the data active = max response below about -50%; inconclusive = no clear call, values can overlap the other calls; also: % is scaled to controls: 0 for no effect and ±100 for the full control effect
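Cells plated overnight at 1500 cells/well, then exposed to library compounds with dopamine controls for 90 minutes at 37 degrees C. DiscoveRx reagent added for 30–60 minutes at room temperature; luminescence read, quantitative HTS format.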
ATXN2 expr inh: inhibitors of ATXN2 expression; HEK-293 ATXN2-luciferase reporter, luminescence, 24 h; AID 1745845; Potency, µM (doses to about 57 µM), for the others: top-dose activity change, negative = inhibition, actives largely listed as inhibitors; 0.72% of 360,000 active; also: potency is read from the fitted curve at half-maximal effect; % is scaled to controls: 0 for no effect and ±100 for the full control effect; nearly all actives have a fitted effect of over 55% in size
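ATXN2-luciferase reporter cells (luciferase flanked by upstream and downstream ATXN2 gene portions) were treated 24 h at 37 °C with compounds at up to 57 uM. SteadyGlo luminescence gave expression; GF-AFC fluorescence gave viability.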
IL1B secr inh: inhibitors of inflammasome signaling (IL-1 beta secretion) | AID 743279 | 4.7% of 360,000 active | THP-1 LPS/ATP IL-1B secretion, AlphaLISA, 16 h; active compounds read low | activity change, % at 57.5 µM; in the data active = activity change below about -50%; inconclusive = mostly about -30% to -49%; also: % is scaled to controls: 0 for no effect and ±100 for the full control effect
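Secreted IL-1B measured by AlphaLISA bead assay after 16 h compound exposure of THP-1 cells; compounds (final up to 57.5 uM) added 1 h before LPS (250 ng/mL) and ATP (1.25 mM) stimulation; lower signal means less secretion.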
Integrin act MD: activators of alpha7 integrin expression for muscular dystrophy; alpha7betagal myoblasts, beta-gal FDG fluorescence, 48 h; 0.064% of 350,000 active; Potency, µM (doses to about 38.3 µM), for inactives: at the top dose activation, hits mostly activators;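 also: potency is read from the fitted curve at half-maximal effect; 100% = response of the positive control SU9516; nearly all actives have a fitted effect of over 60% in size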
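Alpha7betagal+/- myoblasts (passage 13) were plated 16-24 hr, then exposed to compounds (1:260 dilution of DMSO stock) for 48 hours at 37C. After MPER lysis, β-galactosidase reporter activity was read as FDG fluorescence (ex 480/em 540) after 30 minutes.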
S2 tox: cell viability loss in ATXN counter-screen | S2 cells (HEK-293 line with an ATXN2-luciferase reporter) viability, CellTiter-Fluor protease fluorescence, 24 h | 0.49% of 400,000 active | Potency, µM (highest dose often 56.7 µM), hits mostly cytotoxic | AID 651635; also: potency is read from the fitted curve at half-maximal effect; nearly all actives have a fitted effect of over 40% in size
Numbers without * were called inactive; i = inactive; ? = inconclusive; nt = no result given; [ ] = remark or other dose. This is a sample that favours compounds with a hit; in the whole collection about 7% have one here. Unless noted, calls follow the shape of the dose curve; as a rule, active = well fitted curve in the direction sought with a large enough effect; inconclusive = small, poorly fitted or top-dose-only effect, or another doubt; inactive = no such curve, though single readings can be large; an effect the other way counts as inactive or inconclusive.

SMILES	D3 ag	DRD3 antagonist	ATXN2 expr inh	IL1B secr inh	Integrin act MD	S2 tox
COc1ccccc1-c1oc2ccccc2c1-c1ccc2cc[nH]c2c1	-2.9	0.0	-23.2%	?	-16.7%	i
CC(C)(C)CC(=O)NCc1ccc(F)cc1	-2.2	12.3	-4.0%	-19.2	-11.1%	i
O=C(NCc1cccc(Cl)c1)c1cccc2c(-c3cccnc3)coc12	-0.5	23.5	28.2µM*	?	nt	20µM*
O=C(CCn1nnc2ccccc2c1=O)NCC1CCC(C(=O)O)CC1 (stereo not given)	-1.7	2.7	0.0%	-10.6	6.7%	i
CCCn1cc(S(=O)(=O)c2cccc(Cl)c2)c(=O)c2cc(F)c(N3CCN(CC)CC3)cc21	63.1*	nt	nt	nt	nt	nt
Oc1cnc2ccccc2c1CN1CCOCC1	-3.3	-77.5*	0.4%	46.1	-4.2%	i
COc1cc(SC)ccc1C(=O)OCC(=O)N1CCN(C(C)=O)CC1	-11.3	-64.5*	0.0%	-5.0	0.0%	i
COc1ccccc1C(=O)NCCn1cc(SCc2ccc(C)cc2)c2ccccc21	4.5	nt	?	nt	nt	?
Cc1ccc(S(=O)(=O)N[C@H](C(=O)OCC(=O)NC(=O)c2cccn2C)C(C)C)cc1	35.0*	2.4	-12.1%	27.4	18.6%	i
CN1CCC(NCCC(c2ccc(F)cc2)c2ccc(Cl)cc2)CC1 (stereo not given)	-16.6	-5.7	25.1µM*	-103.1*	-77.1%	nt
C#CC[N+](C)(C)CCCCCCCCCC	-1.8	1.1	?	-79.8*	-54.0%	i
CCN(CC)S(=O)(=O)c1cc(NC(=O)CSCc2c(C)noc2C)ccc1C	-0.4	10.4	-17.7%	-1.7	1.9%	i
CC(=O)N1[C@H](C)C=C[C@]1(Cc1ccccc1)C(=O)O	30.6*	8.1	1.4%	19.4	3.7%	i
COc1cc(OC)cc(-c2cc3nc(C)c(CCC(=O)O)c(C)n3n2)c1	6.7	3.0	0.708µM*	28.7	1.3%	i
CCOc1ccc(N2C(=O)c3[nH]nc(-c4ccc(OC)cc4)c3C2c2cccs2)cc1 (stereo not given)	13.7	nt	?	nt	nt	17.8µM*
COc1ccccc1NS(=O)(=O)c1ccc(C(=O)NCC2(N(C)C)CCCCC2)cc1	-8.2	-25.1	7.5%	-1.6	-9.1%	i
CC(=O)Cc1nsc(NC(=O)c2ccc(F)cc2)n1	-1.6	-9.9	6.8%[11.3 µM]	0.2	7.1%	i
CSc1ccc2c(c1)[C@H](N1CCN(C)CC1)Cc1ccccc1S2	nt	nt	nt	nt	nt	i
COc1cc(NC(=O)c2cccc3c2C(=O)N(C2CCCCC2)C3)cc(OC)c1OC	5.0	66.2	-29.4%	-60.4*	?	i
C=CCOc1ccccc1CNc1ccc2c(c1)OCCO2	4.8	-15.7	?	-75.0*	-47.6%	i
COC(=O)c1sccc1NS(=O)(=O)c1ccccc1	-0.9	-2.1	-5.2%	31.0	3.6%	i
CCN1CCN(Cc2ccc(NC(=O)Nc3ccccc3OC)cc2)CC1	-23.5	-72.4*	1.5%	-7.1	15.4%	i
COc1c(Br)cc2c(C)c(C(=O)O)oc2c1Br	32.7*	-14.8	3.4%	0.0	-11.8%	i
CC(C)N(Cc1nc(-c2ccc(Cl)cc2)no1)C(=O)CCCN1C(=O)c2ccccc2C1=O	-2.7	-20.5	-26.4%	0.5	11.5%	i
COc1ccc(N2C(=O)CC(Cc3ccccc3OC)C2=O)cc1 (stereo not given)	19.4	5.7	10.9%	-5.4	8.1%	i
SMILES	D3 ag	DRD3 antagonist	ATXN2 expr inh	IL1B secr inh	Integrin act MD	S2 tox
Cc1ccc(OCCCN(C)C)c(Br)c1	-19.9	4.4	-1.5%	-1.0	-26.6%	i
Cn1c(NCc2cccnc2)nc2c1c(=O)n(Cc1ccccc1F)c(=O)n2C	20.0	35.5	-14.6%	9.1	-66.9%	?
COc1ccc(NC(=O)C2Cc3c(-c4cccc(NC(C)=O)c4)ccnc3O2)cc1 (stereo not given)	-6.8	-57.7*	-15.6%	43.1	nt	?
O=C(c1ccc2c(c1)OCO2)C1CCCN(Cc2cn[nH]c2-c2ccccc2)C1 (stereo not given)	-17.0	-12.9	-19.4%	-9.2	23.4%	i
O=c1[nH][nH]c(C(F)(F)F)c1C=Nc1ccc(Cl)cc1	-14.6	-22.3	-0.6%	-0.4	-22.6%	i
COc1cc(/C=N\n2nnnc2N)ccc1OCc1ccc(F)cc1	-9.5	-54.1*	12.1%	-21.2	-2.6%	i
O=C(c1ccc(F)cc1)C1CCN(C(=O)NCc2ccccc2)CC1	1.1	22.2	-11.5%	-4.7	6.5%	i
CCCCN(CC)CCNC(=S)Nc1ccc2nc(N3CCN(C)CC3)cc(C)c2c1	-31.2	?	-31.9%	-54.6*	-69.6%	?
COc1cc2c(cc1OC)C(c1ccc(Cl)cc1)=NCC2	-2.1	7.4	nt	?	12.6%	?
N#C/C(=C\c1cn[nH]c1-c1ccc(Cl)cc1)C(=O)NCc1ccccc1	-8.5	-6.1	-6.0%	-57.9*	14.4%	i
Cc1cccc(NC2=C(C#N)C(=O)NC3(CCCC3)S2)c1	-0.8	-7.9	nt	-18.7	-1.6%	i
CCN(CC(=O)NCc1ccc(Cl)cc1)C(=O)CSCC(=O)Nc1ccc(C)cc1	-7.6	-18.7	-2.1%	-93.2*	2.7%	i
C[C@H]1CN=C2N(CCNC(=O)CCC3CCCCC3)[C@H](Cc3ccc(O)cc3)CN21	-42.8	-3.3	1.4%	-10.7	11.3%	i
CCOc1ccc(NC(=O)Nc2ccc(NC(C)=O)cc2)cc1	-0.4	-1.2	nt	0.0	12.0%	i
CN(C)c1ccc(-c2ccnc3c2CC(C)(C(=O)NCc2ccncc2)O3)cc1 (stereo not given)	4.6	3.4	-4.6%	2.9	nt	i
Cc1cc(C)n(CCOc2nonc2N)n1	10.8	7.0	3.7%	16.5	-1.3%	i
CCC(C)Cn1cnc2c(Sc3c([N+](=O)[O-])ncn3C)nc(N)nc21 (stereo not given)	-8.7	4.8	8.2%	-55.9*	-55.2%	i
CC[n+]1c(/C=C2\C=C(C)CC(C)(C)C2)sc2ccccc21	-17.8	-24.8	?	-59.9*	-54.8%	?
COc1cccc(-n2nnnc2S(C)(=O)=O)c1	-8.3	-77.2*	?	-91.5*	-18.0%	28.2µM*
CCN(C(=O)c1cc2c(s1)-c1ccccc1OC2)c1cc(OC)ccc1OC	-11.6	-53.9*	-27.2%	-18.4	5.2%	i
COc1cc(Cl)c(NS(=O)(=O)c2ccc3c(c2)CC(C)N3C(=O)C2CCC2)c(OC)c1 (stereo not given)	1.8	nt	nt	nt	nt	nt
